# Test results: the supplement of paper PMC12494721
# Counter-ions that a name gives are not always drawn.
# Key:
# Settings in all cases: incubation time: 27 h, anaerobic, 37 °C;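 for the amine columns active = adjusted P below 0.05 in both replicates with a change the same way and a mean fold change under 0.8 or over 1.25; inactive = the rest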
# [1] = tested on: Clostridium sporogenes DSM 1664; test: growth (OD595) fold change vs plate DMSO controls (fold change (ratio)); higher = more growth
# Procedure, shortened: (§1)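 Growth is the fold change relative to the median of plate DMSO controls. Readings came from anaerobic mGAM cultures in 96-well plates grown for 27 h at 37 °C and read at 595 nm. They were blank-subtracted, corrected for compound background with 20 µM compound solutions in water, and converted to OD with a calibration factor of 5. Values are means of 2 biological replicates, and fold changes above 1.5 were set to NA.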
# Escherichia coli IAI1 [2] = test: as above
# Procedure, shortened: as §1
# [3] = tested on: Klebsiella aerogenes DSM 30053; test: as above
# Procedure, shortened: as §1
# [4] = tested on: Ruminococcus gnavus DSM 108212; test: as above
# Procedure, shortened: as §1
# [5] = tested on: Klebsiella aerogenes DSM 30053; test: fold change of Histamine concentration vs plate DMSO controls (fold change (ratio)); higher = more amine produced, active = hit call of the paper (significant change in both replicates, either direction)
# Procedure, shortened: (§2)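 Using LC–triple-quadrupole MS with dynamic MRM, amines were quantified against external calibration curves and corrected for drift within each batch. Samples were whole anaerobic mGAM cultures of four gut strains, grown 27 h at 37 °C from OD 0.1 before 1:1 dilution, extracted with cold acetonitrile/methanol containing 0.1% formic acid and centrifuged. Compounds were present at 20 µM final (sweeteners at 50 µM final). The numbers are fold changes versus plate DMSO controls, each the mean of 2 biological replicates.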
# [6] = tested on: Clostridium sporogenes DSM 1664; test: fold change of Tryptamine concentration vs plate DMSO controls (fold change (ratio)); higher = more amine produced, active = hit call of the paper (significant change in both replicates, either direction)
# Procedure, shortened: as §2
# [7] = tested on: Ruminococcus gnavus DSM 108212; test: as above
# Procedure, shortened: as §2
# Escherichia coli IAI1 [8] = test: fold change of Putrescine concentration vs plate DMSO controls (fold change (ratio)); higher = more amine produced, active = hit call of the paper (significant change in both replicates, either direction)
# Procedure, shortened: as §2
# [9] = tested on: Klebsiella aerogenes DSM 30053; test: as above
# Procedure, shortened: as §2
# Escherichia coli IAI1 [10] = test: fold change of Cadaverine concentration vs plate DMSO controls (fold change (ratio)); higher = more amine produced, active = hit call of the paper (significant change in both replicates, either direction)
# Procedure, shortened: as §2
# [11] = tested on: Klebsiella aerogenes DSM 30053; test: as above
# Procedure, shortened: as §2
# [12] = tested on: Ruminococcus gnavus DSM 108212; test: fold change of 2-Phenylethylamine concentration vs plate DMSO controls (fold change (ratio)); higher = more amine produced, active = hit call of the paper (significant change in both replicates, either direction)
# Procedure, shortened: as §2
Structure (SMILES),growth [1],growth (Escherichia coli IAI1 [2]),growth [3],growth [4],fold change of Histamine concentration [5],fold change of Tryptamine concentration [6],fold change of Tryptamine concentration [7],fold change of Putrescine concentration (Escherichia coli IAI1 [8]),fold change of Putrescine concentration [9],fold change of Cadaverine concentration (Escherichia coli IAI1 [10]),fold change of Cadaverine concentration [11],fold change of 2-Phenylethylamine concentration [12]
O=C(COc1ccc(Cl)cc1)N1CCN(Cc2ccc3c(c2)OCO3)CC1 [Fipexide hydrochloride] (20 µM),1.05,0.947,0.961,0.87,1 (inactive),0.943 (inactive),0.945 (inactive),1 (inactive),1.01 (inactive),0.953 (inactive),1.01 (inactive),0.916 (inactive)
CCOCCn1c(N2CCCN(C)CC2)nc2ccccc21 [Emedastine difumarate] (20 µM),1.08,1.02,1.03,0.971,0.993 (inactive),0.994 (inactive),1.02 (inactive),0.991 (inactive),1.01 (inactive),1 (inactive),0.999 (inactive),1.05 (inactive)
CCN(CC)CCCC(C)Nc1ccnc2cc(Cl)ccc12 (stereo not drawn) [Chloroquine diphosphate] (20 µM),1.07,0.965,0.996,0.941,1.04 (inactive),1.1 (inactive),1.03 (inactive),0.939 (inactive),1.02 (inactive),0.962 (inactive),0.985 (inactive),1.02 (inactive)
CCCOc1ccc(C(=O)OCCN(CC)CC)cc1N [Proparacaine hydrochloride] (20 µM),1.19,1.08,1.14,1.03,0.892 (inactive),1.09 (inactive),1.08 (inactive),1.13 (inactive),0.98 (inactive),0.971 (inactive),1.04 (inactive),1.14 (inactive)
CC(=O)NS(=O)(=O)c1ccc(N)cc1 [Sulfacetamide sodic hydrate] (20 µM),0.934,0.995,0.974,0.888,1.02 (inactive),0.976 (inactive),1.06 (inactive),1.02 (inactive),0.996 (inactive),0.98 (inactive),0.993 (inactive),1.08 (inactive)
CN1C(C(=O)Nc2ccccn2)=C(O)c2sccc2S1(=O)=O [Tenoxicam] (20 µM),1.03,1.04,0.975,1.18,1.07 (inactive),1.01 (inactive),1.01 (inactive),1.05 (inactive),1.01 (inactive),1.01 (inactive),0.977 (inactive),0.959 (inactive)
CC[N+](C)(C)c1cccc(O)c1 [Edrophonium chloride] (20 µM),1.07,1.06,1.01,1.17,1.07 (inactive),0.998 (inactive),1.14 (inactive),1.01 (inactive),1.03 (inactive),0.919 (inactive),1 (inactive),1.11 (inactive)
Nc1ccc(S(=O)(=O)Nc2ccc(Cl)nn2)cc1 [Sulfachloropyridazine] (20 µM),1.03,0.966,1.05,0.974,0.939 (inactive),1.01 (inactive),1.04 (inactive),0.964 (inactive),0.976 (inactive),0.962 (inactive),1.01 (inactive),1.14 (inactive)
CCOC(=O)c1ccc(C#Cc2ccc3c(c2)C(C)(C)CCS3)nc1 [Tazarotene] (20 µM),1.02,0.951,0.961,0.972,1.02 (inactive),1.17 (inactive),1.22 (inactive),0.958 (inactive),0.977 (inactive),0.942 (inactive),1.04 (inactive),1.22 (inactive)
CCC(=O)[C@@]1(C)[C@H](C)C[C@H]2[C@@H]3CCC4=CC(=O)C=C[C@]4(C)[C@H]3[C@@H](O)C[C@@]21C [Rimexolone] (20 µM),1.08,0.953,1.01,1.07,1.02 (inactive),0.98 (inactive),1.05 (inactive),0.983 (inactive),1 (inactive),1.01 (inactive),0.991 (inactive),1.04 (inactive)
Cc1cc(=O)n(-c2ccccc2)n1C [Antipyrine] (20 µM),1.04,0.959,1.03,0.869,0.98 (inactive),1.03 (inactive),1.01 (inactive),0.999 (inactive),1 (inactive),1.01 (inactive),0.999 (inactive),1.02 (inactive)
Cc1cccc(Nc2ccncc2S(=O)(=O)NC(=O)NC(C)C)c1 [Torsemide] (20 µM),1.09,1.07,1,1.03,1.03 (inactive),1.05 (inactive),1.12 (inactive),1.06 (inactive),0.998 (inactive),0.976 (inactive),0.986 (inactive),1.24 (inactive)
CC(=O)Nc1ccccc1 [Acetanilide] (20 µM),1.1,0.998,1,0.941,1.01 (inactive),1.03 (inactive),1.02 (inactive),1.04 (inactive),1.02 (inactive),0.982 (inactive),1.01 (inactive),1.05 (inactive)
C[C@H](Cc1cc2c(c(C(N)=O)c1)N(CCCO)CC2)NCCOc1ccccc1OCC(F)(F)F [Silodosin] (20 µM),1,1,1.02,1.11,0.918 (inactive),1.08 (inactive),1.01 (inactive),0.941 (inactive),0.992 (inactive),1.02 (inactive),1.02 (inactive),0.999 (inactive)
CCN(CC)CCNC(C(=O)OCCC(C)C)c1ccccc1 (stereo not drawn) [Camylofine chlorhydrate] (20 µM),1.11,0.997,1.02,0.857,1.04 (inactive),0.953 (inactive),0.943 (inactive),0.998 (inactive),1 (inactive),0.985 (inactive),0.988 (inactive),0.94 (inactive)
COc1ccc2cc([C@@H](C)C(=O)O)ccc2c1 [(R) Naproxen sodium salt] (20 µM),0.979,1.08,1.07,0.811,1.03 (inactive),1.07 (inactive),1.05 (inactive),0.951 (inactive),0.974 (inactive),0.956 (inactive),1 (inactive),1.11 (inactive)
O=C(OCC(O)CO)c1ccccc1Nc1ccnc2cc(Cl)ccc12 (stereo not drawn) [Glafenine hydrochloride] (20 µM),1.08,0.957,0.977,0.831,1.01 (inactive),0.965 (inactive),1.03 (inactive),0.998 (inactive),0.999 (inactive),0.998 (inactive),1.01 (inactive),1.04 (inactive)
CN1Cc2c(N)cccc2C(c2ccccc2)C1 (stereo not drawn) [Nomifensine maleate] (20 µM),1.07,0.982,1.01,1.1,0.994 (inactive),0.989 (inactive),1.04 (inactive),0.989 (inactive),1.01 (inactive),0.935 (inactive),1.02 (inactive),0.992 (inactive)
O=C1c2ccccc2S(=O)(=O)N1CCCCN1CCN(c2ncccn2)CC1 [Ipsapirone] (20 µM),1,0.977,0.973,0.939,0.94 (inactive),1.04 (inactive),0.997 (inactive),0.992 (inactive),0.997 (inactive),1.02 (inactive),1 (inactive),1.01 (inactive)
CC(=O)[C@H]1CC[C@H]2[C@@H]3CC=C4C[C@@H](O)CC[C@]4(C)[C@H]3CC[C@]12C [Pregnenolone] (20 µM),1.1,1.07,1,0.993,1.06 (inactive),1.04 (inactive),0.998 (inactive),1.03 (inactive),1.02 (inactive),0.968 (inactive),0.994 (inactive),1 (inactive)
CCn1cc(C(=O)O)c(=O)c2cnc(N3CCCC3)nc21 [Piromidic acid] (20 µM),1.09,1.01,1,0.973,0.944 (inactive),1.02 (inactive),1.06 (inactive),0.913 (inactive),1.02 (inactive),1.06 (inactive),0.999 (inactive),1.09 (inactive)
COC1=CC(=O)C[C@@H](C)[C@]12Oc1c(Cl)c(OC)cc(OC)c1C2=O [Griseofulvin] (20 µM),0.993,1.02,0.922,0.915,1.02 (inactive),1.03 (inactive),0.993 (inactive),1.01 (inactive),0.989 (inactive),1.03 (inactive),0.999 (inactive),0.98 (inactive)
Cc1scc2c1N(C(=O)CN1CCN(C)CC1)c1ccccc1NC2=O [Telenzepine dihydrochloride] (20 µM),1.09,1.07,1,1.01,0.927 (inactive),1.01 (inactive),1.01 (inactive),1.06 (inactive),0.984 (inactive),1 (inactive),1.01 (inactive),0.964 (inactive)
COc1cc(C(=O)NCc2ccc(OCCN(C)C)cc2)cc(OC)c1OC [Trimethobenzamide hydrochloride] (20 µM),1.13,1.08,0.972,1.04,0.877 (inactive),1.12 (inactive),1.04 (inactive),1.05 (inactive),0.835 (inactive),1.02 (inactive),0.903 (inactive),1.05 (inactive)
